Source: PubChem
Hits are enriched below; roughly 11% of the tested compounds scored in any of these assays.
NS1 function inh: qHTS Assay for Inhibitors of Influenza NS1 Protein Function. Potency, µM (series often up to 46.1 µM). actives 0.4% (n = 270,000). AID 2326, 2010; calls by dose curve; note: actives are rising curves; nearly all actives have a fitted effect of over 50% in size
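Read-out: OD600 growth recovery of NS1-expressing budding yeast. Cells grown overnight at 30C in -URA glucose medium, washed, resuspended and diluted 1:100 in 2% galactose assay medium, pH 6.0. Same strain lacking NS1 served as positive control.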
Sm TGR block: qHTS Assay for the Inhibitors of Schistosoma Mansoni Peroxiredoxins; AID 485364, 2010; actives 3% (n = 360,000); Potency, µM (doses to about 114 µM), actives largely listed as inhibitors; purified TGR, DTNB reduction, TNB absorbance 405 nm; note: nearly all actives have a fitted effect of over 60% in size
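Kinetic colorimetric format: TGR-catalysed, NADPH-driven DTNB reduction monitored via TNB absorbance. Enzyme dispensed at 20 nM; compound exposure 15 min at room temperature before reaction start.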
AMA1 RON2 block: qHTS for Inhibitors of AMA1-RON; Towards Development of Antimalarial Drug Lead: Primary Screen; AlphaScreen AMA1-biotinylated RON2 peptide binding; AID 720542, 2013; Potency, µM (series often up to 58.2 µM), most hits filed as inhibitors; actives 0.2% (n = 360,000); note: nearly all actives have a fitted effect of over 45% in size
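AMA1 (3D7) with his tag at 25 nM final met compounds first, then biotinylated RON2 peptide at 25 nM; detection used donor plus acceptor beads, 10 µg/mL apiece, read by AlphaScreen after 30 min at room temperature.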
Pf growth 48h: Primary qHTS for delayed death inhibitors of the malarial parasite plastid, 48 hour incubation. P. falciparum luciferase growth in erythrocytes, 48 h. Potency, µM (series often up to 28.7 µM), actives largely listed as inhibitors. actives 5.9% (n = 310,000). AID 504832, 2011
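A one-generation exposure of luciferase-tagged malaria parasites in RPMI 1640/Albumax erythrocyte culture, 37 C and 5% CO2. Inhibition is inferred from decreased luminescence after adding detection reagent.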
Pf growth 96h: Primary qHTS for delayed death inhibitors of the malarial parasite plastid, 96 hour incubation. P. falciparum luciferase reporter growth, 96 h. Potency, µM (series often up to 28.7 µM), most hits filed as inhibitors. actives 6.9% (n = 320,000)
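Two parasite generations (96 h, 37 C, 5% CO2) of compound exposure in infected erythrocytes (0.05% parasitemia, 2% hematocrit). Luciferase-reporter P. falciparum; decreased luminescence indicates inhibited growth, aimed at apicoplast-acting delayed death.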
Large screens that a line does not name were inactive. Unless noted, calls come from the whole dose curve; as a rule, active = well fitted curve in the direction sought with a large enough effect; inconclusive = small, poorly fitted or top-dose-only effect, or another doubt; inactive = no such curve, though single readings can be large; an effect the other way counts as inactive or inconclusive.

CCn1cc(C(=O)NCCCN(CC(C)C)CC(C)C)c(=O)c2cc(S(=O)(=O)N(C)C3CCCCC3)ccc21	Pf growth 48h inconclusive, Pf growth 96h inconclusive
Oc1c(CN2CCCCC2)cc(Br)c2cccnc12	Sm TGR block inconclusive, Pf growth 48h 2.62µM, Pf growth 96h inconclusive
CCC(C)NC(=O)c1cn(CC)c2ccc(S(=O)(=O)N3CCCCCC3)cc2c1=O (stereo not given)	Pf growth 48h inconclusive, Pf growth 96h 13.1µM
O=C(Cn1c(=O)n(Cc2ccco2)c(=O)c2c3c(sc21)CCCC3)Nc1ccccc1	NS1 function inh inconclusive, Sm TGR block 50.1µM, Pf growth 48h inconclusive, Pf growth 96h inconclusive
O=S(=O)(N/N=C/c1ccc(N2CCOCC2)cc1)c1ccccc1	Sm TGR block 35µM, Pf growth 48h inconclusive, Pf growth 96h inconclusive (no result: NS1 function inh)
CCOc1ccc(C(c2c(O)cc(C)n(Cc3ccco3)c2=O)N2CCN(c3ccccc3)CC2)cc1 (stereo not given)	Sm TGR block 3.5µM (no result: NS1 function inh, AMA1 RON2 block, Pf growth 48h, Pf growth 96h)
O=C(COc1cc(F)ccc1[N+](=O)[O-])Nc1ccc(N2CCOCC2)cc1	Sm TGR block 45µM, Pf growth 48h inconclusive, Pf growth 96h inconclusive (no result: NS1 function inh)
COc1ccc(CCNC(=O)C(=O)Nc2ccc(C)c(C)c2)cc1OC	none (no result: NS1 function inh, AMA1 RON2 block, Pf growth 48h, Pf growth 96h)
O=C(NCC1CCCCC1)c1cc(-c2cc(F)ccc2OCC2CCCO2)n[nH]1 (stereo not given)	none (no result: NS1 function inh, Sm TGR block, Pf growth 48h, Pf growth 96h)
c1ccc(C2(N3CCCCC3)CCCCC2)cc1	none (no result: NS1 function inh, Sm TGR block, Pf growth 48h, Pf growth 96h)
CCC1=C2CC[C@H]3C(=O)NC(=O)[C@H]3[C@H]2[C@@]2(Cc3ccccc3)C(=NCC(=O)OC)OC(=O)N2C1=O	none
C/C(Cn1nnc([N+](=O)[O-])n1)=N\NC(=O)c1ccccc1Cl	NS1 function inh inconclusive, Pf growth 48h 7.4µM, Pf growth 96h 9.3µM
C(=N\Nc1nc2ccccc2[nH]1)/c1ccccn1	none (no result: NS1 function inh)
CC1CCC(C(C)C)C(OCC(O)C[N+]2(C)CCCCC2)C1 (stereo not given)	Pf growth 48h inconclusive
COc1ccc(NC(=O)CCS(=O)(=O)c2nc(-c3cccs3)cc(C(F)(F)F)n2)cc1OC	Sm TGR block 39.8µM (no result: NS1 function inh, AMA1 RON2 block, Pf growth 48h, Pf growth 96h)
CCCc1cc(=O)oc2c3c(cc(OCC(=O)NCc4ccccn4)c12)OC(C)(C)CC3	Pf growth 48h 12µM, Pf growth 96h 15µM
Cc1cc(CNC(=O)COc2ccccc2)c2ccccc2n1	none (no result: NS1 function inh)
CC1CCCN(CCCNC(=O)C2CC(=O)N(CCc3ccccc3)C2)C1 (stereo not given)	Pf growth 96h 14.7µM
Cc1ccc(S(=O)(=O)NCc2nc(-c3cccc(C)c3)no2)cc1	none (no result: NS1 function inh, AMA1 RON2 block, Pf growth 48h, Pf growth 96h)
Cc1ccc(S(=O)(=O)c2nnn(CC(=O)Nc3ccccc3C)c2N)cc1	none (no result: NS1 function inh, AMA1 RON2 block, Pf growth 48h, Pf growth 96h)
CCCC[C@H](O)c1ccccc1	Pf growth 96h inconclusive (no result: NS1 function inh, Sm TGR block, AMA1 RON2 block)
Clc1ccccc1Nc1c2c(nc3ncnn13)CCC2	Pf growth 48h 12µM, Pf growth 96h 3.3µM
c1cncc(-c2nc(NCCCN3CCOCC3)c3c4c(sc3n2)CCC4)c1	Pf growth 48h 12µM, Pf growth 96h inconclusive (no result: NS1 function inh)
CCC(=O)Nc1ccc(S(=O)(=O)Nc2ncccn2)cc1	Pf growth 96h 9.3µM (no result: Pf growth 48h)
CC(/C=C/c1ccco1)=N/NC(=O)c1ccccc1Cl	Sm TGR block 22µM
CCN(CC(=O)Nc1ccccc1C(F)(F)F)C(=O)CCc1c(C)[nH]c(=O)c(C#N)c1C	none
C=CCN(CC=C)C(=S)NCCc1ccc(OC)c(OC)c1	Pf growth 48h 13µM, Pf growth 96h inconclusive
CCCN(CC(=O)Nc1ccccc1C)C(=O)Cc1c(C)nc2ccccc2c1C	Pf growth 48h 10µM, Pf growth 96h inconclusive (no result: NS1 function inh)
COc1ccc(NC(=O)CSc2n[nH]c(=O)n2Cc2ccccc2)cc1Cl	Pf growth 96h inconclusive
Cc1c(Cl)cccc1Nc1nc(NCCO)c2ccccc2n1	Pf growth 48h inconclusive, Pf growth 96h inconclusive
